CHO-K1 Ca PAM = M1 PAM counterscreen hit in parental CHO-K1 cells | ATP EC20, Fluo-8 calcium fluorescence; 0% at ATP EC20, 100% at ATP max | activation, % at 3 µM | hit rate 0.02% among 360,000 | AID 602247;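 active = activation above the run cutoff, the mean activation of all test compounds plus 3 SD, cut at about 40% in these data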;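 also: peak over basal fluorescence ratio in a 140 s read after ATP addition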
M1 ag parental = M1 agonist counterscreen hit in parental CHO-K1 cells. Fluo-8 calcium fluorescence; scaled to maximal ATP response, vehicle zero. activation, % at 3 µM. hit rate 0.48% among 360,000. AID 602248; in the data active = activation above about 15%;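 also: untransfected CHO-K1 host cells lacking M1 receptor as counterscreen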
CHO-K1 Ca antag = counter-screen for M1 antagonists: effect in parental CHO-K1 cells; ATP-induced calcium, Fluo-8 fluorescence; inhibition, % at 3 µM; hit rate 0.6% among 360,000;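 active = inhibition above a per-plate cutoff, the plate's mean sample inhibition plus 3 SD, cut at about 24% in these data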;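 also: 0% = DMSO plus EC80 ATP and 100% = DMSO alone without ATP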
CHRM1 antagonist = blocks human M1 muscarinic receptor; P11229; AID 588852; inhibition, % at 3 µM; hit rate 1.3% among 360,000; CHO-K1 hM1, Fluo-8 calcium fluorescence, ACh EC80 antagonist;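 active = percent inhibition above its own plate's cutoff, namely the mean of that plate's compound wells plus 3 SD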;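 also: peak over basal fluorescence ratio during 140 s after agonist addition; 0% = ACh EC80 plus DMSO and 100% = DMSO alone without agonist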
Target sequence (P11229 whole entry, looked up): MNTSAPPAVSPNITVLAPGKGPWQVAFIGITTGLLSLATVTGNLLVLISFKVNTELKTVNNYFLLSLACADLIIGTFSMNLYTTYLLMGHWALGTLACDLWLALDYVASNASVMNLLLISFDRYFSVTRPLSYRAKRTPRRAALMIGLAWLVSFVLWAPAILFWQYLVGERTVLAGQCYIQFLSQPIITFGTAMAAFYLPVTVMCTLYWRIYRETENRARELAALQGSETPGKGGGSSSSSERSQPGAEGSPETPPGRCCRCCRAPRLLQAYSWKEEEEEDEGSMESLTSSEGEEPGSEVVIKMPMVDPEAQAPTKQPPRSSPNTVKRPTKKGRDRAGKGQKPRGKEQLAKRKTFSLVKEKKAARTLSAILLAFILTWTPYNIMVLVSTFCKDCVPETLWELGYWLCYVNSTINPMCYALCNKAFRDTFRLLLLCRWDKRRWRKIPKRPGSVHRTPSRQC
M1 ag = activates human CHRM1 receptor; hit rate 0.33% among 360,000; CHO-K1 hM1, Fluo-8 calcium fluorescence, agonist mode; 0% DMSO, 100% acetylcholine EC100; activation, % at 3 µM; P11229;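 active = activation above the run's mean compound activation plus 3 SD, cut at about 16% in these data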;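 also: peak over basal fluorescence ratio within a 140 s kinetic read after compound addition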
M1 PAM = positive allosteric modulators of human M1 muscarinic receptor. P11229. CHO-K1 hM1, Fluo-8 calcium fluorescence, ACh EC20; 0% = ACh EC20, 100% = maximal ACh. activation, % at 3 µM. hit rate 0.088% among 360,000. AID 588819; in the data active = activation above about 19%, passing the limit was not always enough
* marks the source's active call; other numbers are inactive results; . = no result shown. An excerpt weighted towards active compounds, which were near 2.3% of everything screened.

SMILES	CHO-K1 Ca PAM	M1 ag parental	CHO-K1 Ca antag	CHRM1 antagonist	M1 ag	M1 PAM
CCCCOC(=O)Cn1c(=O)n(CC(=O)OCCCC)c2ccccc21	8.5	-0.1	-6.1	-4.4	-4.3	1.3
CC1CCN(CC(O)CN2c3ccccc3Sc3ccccc32)CC1 (centres undefined)	1.7	25.5*	2.1	8.3	-5.0	-11.3
CCN1CCN(c2ccc(S(=O)(=O)N3CCCCC3)cc2NC(=O)Cc2ccccc2)CC1	-26.4	0.6	6.9	4.1	-6.3	1.0
COc1ccc(C(CNC(=O)c2ccc(S(=O)(=O)Nc3ccccc3OC)cc2)N2CCCC2)cc1 (centres undefined)	16.8	4.4	-9.5	12.1	-6.8	-14.3
CCOc1ccc(-c2cccc(NC(=O)c3cccs3)c2)nn1	10.3	3.0	-10.1	-1.1	-4.1	-1.9
CN(CC1CCCN(CCc2ccccc2F)C1)C(=O)c1cc2ccccc2o1 (centres undefined)	11.2	2.0	-0.8	96.0*	-8.9	-30.7
CCOC(=O)c1ccccc1NC(=O)Cc1ccc(S(=O)(=O)N2CCCC2)s1	6.2	0.0	-10.8	-9.2	-5.0	4.7
CCN(CC(=O)Nc1c(F)cccc1F)C(=O)CCCN1C(=O)c2cccc3cccc(c23)C1=O	26.4	0.7	-9.5	-7.7	-2.2	1.6
CC1(C(=O)OCC(=O)NCc2ccc(Cl)cc2)CC1(Cl)Cl (centres undefined)	16.4	0.1	-9.7	-14.8	-2.1	5.0
Cc1onc(-c2c(F)cccc2Cl)c1C(=O)Nc1cc(S(=O)(=O)N2CCCCC2)ccc1O	-18.9	3.8	26.0*	47.2*	-3.3	-21.3
C[C@H](c1ccccc1)N1C[C@H](COCc2ccccc2)Oc2cc(N3CCC[C@H]3C(N)=O)ccc2S1(=O)=O	5.3	3.4	-1.7	.	.	.
FC(F)(F)Oc1ccccc1C(c1nnnn1C1CCCC1)N1CCN(C/C=C/c2ccccc2)CC1 (centres undefined)	17.2	0.5	-8.8	56.4*	-4.2	-24.9
CCN(CC(=O)Nc1ccccc1C(F)(F)F)CC(=O)c1[nH]c(C)c(C(C)=O)c1C	-12.9	3.8	29.2*	3.2	2.2	1.7
CCC(=O)N1CCN(c2ccc(NC(=O)COc3cccc(C)c3C)cc2)CC1	-3.3	8.6	15.0	15.9	-4.7	-9.5
COc1cc(-c2nnc(CSc3nnc(Nc4ccc(Oc5ccccc5)cc4)s3)o2)cc(OC)c1OC	14.1	1.3	-5.1	8.4	-12.3	-12.5
CCCCCCCCCCOC(=O)Cn1c(COc2cccc(C)c2)[n+](C)c2ccccc21	4.4	-0.4	8.8	36.2*	8.6	-22.5
CC(=O)c1cccc(NC(=O)C2CCCN(S(C)(=O)=O)C2)c1 (centres undefined)	9.1	0.1	2.1	-8.2	9.1	6.1
CCC(C)C(NS(=O)(=O)c1ccc(C)cc1)C(=O)Oc1ccc2c3c(c(=O)oc2c1)CCC3 (centres undefined)	48.9*	3.9	-26.6	-18.7	-4.3	-8.4
CCc1ccc(C2C(C#N)=C(N)SC(N)=C2C#N)cc1	-4.4	21.4*	-9.6	20.0	17.2*	-18.4
COCCN(CC(=O)Nc1cccc(C)c1C)C(=O)c1cc(-c2ccncc2)nc2ccccc12	-6.7	6.1	0.0	34.4*	-1.4	-17.5
O=C(NCc1ccccc1CN1CCCC1)c1cc2cc(Cl)ccc2o1	4.3	0.3	-14.9	19.4	-7.9	-9.1
CC(=O)c1cccc(CN(C)CC2CCCN(CCc3ccccc3C)C2)c1 (centres undefined)	2.6	0.3	3.2	99.8*	-8.9	-27.3
Cc1ccn2c(=O)c(NC(=O)c3cccs3)c(C)nc2c1	5.4	3.2	-6.0	-26.6	3.4	28.9*
O=C(Nc1ccccc1)Nc1ccc(Br)c(Cl)c1	3.0	13.3	26.8*	27.9	-0.1	-13.3
Cn1cc(CN2CCN(c3ccccc3)CC2)c2ccccc21	12.6	3.6	1.6	31.3*	-7.7	-18.1
COc1ccc(-c2cc(-c3nnc(COC(=O)CC4CC5CCC4C5)o3)c3ccccc3n2)cc1OC (centres undefined)	7.9	0.7	8.7	18.6	-5.6	-3.7
COc1ccc(NC(C)=O)cc1S(=O)(=O)N1CCN(Cc2cccs2)CC1	11.2	1.1	-10.5	-9.8	5.9	24.2*
Clc1cccc(Cl)c1Cn1ccc(C2CC2)n1	5.6	16.4*	4.2	-2.0	-3.8	5.7

High-throughput results as filed in PubChem.
